Our source for the Potency, cell number change and lipid storage change, negative = inhibition values is PubChem BioAssay AID2685 (National Center for Advancing Translational Sciences (NCATS), 2010).

In all, about 320,000 compounds went through this assay and about 2,100 (0.66%) were called active. About 53% were inconclusive and are not listed. Calls come from the whole dose curve; as a rule, active = well fitted inhibition curve with a large enough effect in the signal ratio, with a control signal flat (not every such curve was filed as active); inconclusive = small, poorly fitted or top-dose-only effect, or effect the other way, or a change in a side signal; inactive = flat fitted curve, though single readings scatter; the % refers to the signal ratio. The entries come from a sample that favours actives as a whole.
Potency is the fitted concentration of half-maximal effect.

The assay can be described thus: qHTS Assay for Lipid Storage Modulators in Drosophila S3 Cells.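 For cell number change: cells counted by Cell Tracker Red CMTPX staining in the red channel.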 For lipid storage change, negative = inhibition: % is set by controls: 0 for no effect and ±100 for the full control effect. The settings on record: BODIPY lipid droplet fluorescence, 18-24 h, cells fed with added oleic acid; cell number change: measured here: cell count max response; series mostly up to 46.1 µM. The method in brief: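 Drosophila S3 cells got compounds at several concentrations plus oleic acid (400 uM solution). Laser-scanning cytometry with 488 nm excitation read lipid droplets at 500-530 nm and cells at 575-640 nm. Percent activity was relative to 20 uM Triacsin C.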
(qHTS replaces the single test concentration by a dilution series.)
Regarding `C/C(=N\NC(=O)c1nnn(-c2nonc2N)c1CSc1ccccc1)c1ccco1`, the Potency result is “inactive”.

With `COc1cccc(NC(=O)CSc2nc3scc(C)c3c(=O)[nH]2)c1`, the Potency is 0.58 µM (active) and the cell number change stood at 2.56%.

For `COc1ccc(C(C(=O)NCC2CCCO2)N(Cc2cccs2)C(=O)c2snc(C(N)=O)c2N)cc1OC` (stereo not given), the Potency entry is “inactive” and the cell number change was 25.6%.

On to `Cc1csc(NC(=O)CSc2nc3ccccc3c3c2CCCC3)n1`, for which the Potency entry was “inactive” and the cell number change was 1.26%.

In the case of `COc1ccc(NC(=O)CSc2nnnn2C2CCCC2)cc1`, the Potency result was “inactive” and the cell number change was 9.25%.

For `Cc1cc(C)c2[nH]c(=O)c(CN(C(=O)C3CCCO3)C3CCCC3)cc2c1` (stereo not given), the Potency entry was “inactive” and the cell number change worked out at 9.83%.

For the compound `CSCC[C@H](NC(=O)COc1ccc(Cl)cc1)C(=O)N1CCC2(CC1)NCCc1[nH]cnc12`, the Potency result is “inactive”.

Take `COC(=O)Cn1c(=O)cnc2ccccc21`: the Potency was 16.4 µM (active) and the cell number change was 11.6%.

Take `CCN(CC)CCN1C(=O)C2C(C(=O)Nc3ccc(C(C)C)cc3)C3C=CC2(O3)C1C(=O)NC1CCCCC1` (stereo not given): the Potency entry was “inactive” and the cell number change was determined as 1.35%.

`COc1ccccc1N(CC(=O)Nc1ccccc1C(=O)N1CCCC1)S(C)(=O)=O`: the Potency was 18.4 µM (active) and the cell number change was 1.61%.

As to `O=C(CN(C(=O)CCC(=O)Nc1nccs1)c1ccc2c(c1)OCO2)NCC1CCCO1` (stereo not given), the Potency result is “inactive” and the cell number change turned out to be 2.62%.

Consider `Cc1ccc(NC(=O)C(C)Sc2nnc(C)n2CC2CCCO2)cc1` (stereo not given), for which the Potency entry is “inactive” and the cell number change stood at 11.7%.

With `COC(=O)c1c(NC(=O)C2CC2)sc2c1CCN(C(C)=O)C2`, the Potency entry is “inactive”.

With `Cc1cc2c(cc1S(=O)(=O)N(C)c1ccccc1)n(C)c(=O)n2C`, the Potency entry is “inactive” and the cell number change is 9.55%.

In the case of `CCN(CC)CCNc1nc2c(c(=O)n(C)c(=O)n2C)n1C/C=C(/C)Cl`, the Potency entry was “inactive” and the cell number change was -1.05%.

For the compound `Cc1nnc(NC(=O)CSc2nc3ccccc3o2)s1`, the Potency result is “inactive” and the cell number change is -14%.

For the compound `CC(C)(C)[C@H]1CCC(=O)N([C@H](CC#N)Cc2ccccc2)CC1`, the Potency is 0.326 µM (active) and the cell number change was determined as -9.71%.

As for `COc1ccc(OC)c(NC(=O)CCN2C(=O)c3cccc([N+](=O)[O-])c3C2=O)c1`, the Potency entry is “inactive” and the cell number change is 12.8%.

As for `Cc1cc(=O)oc2c(C)c(OCC(=O)NCCCN3CCCC3=O)ccc12`, the Potency result is “inactive” and the cell number change stood at -21.7%.

Consider `COc1ccc(OC[C@@H](O)CNC(=O)c2cccc3c2C(=O)c2ccc(Cl)cc2S3(=O)=O)cc1`, for which the Potency result is “inactive” and the cell number change is 6.27%.

As for `CS(=O)(=O)N1N=C(c2ccccc2)CC1c1cccs1` (stereo not given), the Potency result is “inactive” and the cell number change was -4.84%.

As to `Cc1cc(Cl)c(S(=O)(=O)NC(C(=O)O)c2ccccc2)cc1OCC(N)=O` (stereo not given), the Potency result is “inactive” and the cell number change was 6.34%.

With `C1CCC(OCCN2CCN(CCOC3CCCCC3)CC2)CC1`, the Potency was 25.9 µM (active) and the cell number change was 6%.

Take `Cc1ccc(N2CCN(S(=O)(=O)N3CCCCC3)CC2)c(C)c1`: the Potency result was “inactive” and the cell number change was 18.1%.

For `CCN(CC)c1ccc(C2NC(=O)NC(C)=C2C(=O)Nc2ccccc2)cc1` (stereo not given), the Potency is 1.64 µM (active) and the cell number change is -25.6%.

`COc1ccc2[nH]cc(CCNC(=O)C3CCCCC3)c2c1`: the Potency entry is “inactive” and the cell number change was determined as -11.3%.

`O=C(COC(=O)c1ccccc1)NC1CCCC1`: the Potency result is “inactive” and the cell number change amounted to -13.7%.

Take `Cc1cccc(CS(=O)(=O)c2ncc(Cl)c(C(=O)NCc3ccc4c(c3)OCO4)n2)c1`: the Potency is 6.51 µM (active).

Regarding `O=C(N/N=C/c1ccco1)c1cc(-c2cccc3ccccc23)n[nH]1`, the Potency entry is “inactive” and the cell number change is -16.1%.

With `Cn1cccc1/C=N/NC(=O)CSc1nc2ccccc2[nH]1`, the Potency result was “inactive” and the cell number change is 5.5%.

Turning to `O=C(CCCN1C(=O)c2ccccc2C1=O)Nc1ccc(Br)cn1`, the Potency result is “inactive” and the cell number change was 16.2%.

`O=C(NC(NC(=S)Nc1ccc(Cl)cc1Cl)C(Cl)(Cl)Cl)c1cccc([N+](=O)[O-])c1` (stereo not given): the Potency entry is “inactive” and the cell number change worked out at 12.3%.

With `Cc1nc(Cl)sc1C(=O)Nc1cccc(Cl)c1`, the Potency entry was “inactive” and the cell number change is 2.35%.

As to `CCN1c2ccc(S(=O)(=O)N3CCOCC3)cc2N(Cc2ccc(OC)cc2)C1C` (stereo not given), the Potency result is “inactive” and the cell number change is 13.6%.

As for `Cc1ccnc(NC(=O)CCC(=O)N(CC(=O)NCc2ccccc2)Cc2ccccc2)c1`, the Potency result is “inactive” and the cell number change was 14.2%.

With `O=C(CSc1nc2ccccc2o1)N1N=C(c2cccs2)CC1c1ccc(F)cc1` (stereo not given), the Potency entry is “inactive” and the cell number change amounted to -17.4%.

For the compound `CCN(CC(=O)Nc1cccc(S(=O)(=O)N2CCOCC2)c1)Cc1ccccc1`, the lipid storage change, negative = inhibition is -10.6% [at 0.0737 µM] (inactive).

Consider `CCc1cccc(OCC(=O)Nc2cc(S(=O)(=O)N3CCOCC3)ccc2N2CCCC2)c1`, for which the Potency is 13 µM (active) and the cell number change was -12.1%.

On to `O=C(CNc1cccc(S(=O)(=O)N2CCCCCC2)c1)Nc1cccc([N+](=O)[O-])c1`, for which the Potency was 20.6 µM (active) and the cell number change was 20.3%.

With `COc1ccc(CN2CCCC(C(=O)N3CCCCC3)C2)c(OC)c1` (stereo not given), the Potency is 18.4 µM (active) and the cell number change is -9.62%.

Consider `O=C1CCCN1c1ccc(C(=O)N(Cc2nnc(-c3ccccc3Cl)o2)C2CC2)cc1`, for which the Potency result is “inactive” and the cell number change was -25.6%.

As for `COC(=O)C1=C(C)NC2=C(C(=O)c3ccccc32)C1c1cccc(OC)c1` (stereo not given), the Potency result was “inactive” and the cell number change was -11.6%.

On to `COc1cccc(CN2CCNC(=O)C2CC(=O)NCc2cn3cccc(C)c3n2)c1OC` (stereo not given), for which the Potency entry was “inactive” and the cell number change came out at -8.41%.

Regarding `O=S(=O)(NC1CCCC1)c1ccc(S(=O)(=O)NC2CCCC2)cc1`, the Potency entry is “inactive” and the cell number change was 5.07%.

For the compound `COc1cc2[nH]c(=O)n(Cc3ccc(C(=O)NC4CCCC4)cc3)c(=O)c2cc1OC`, the Potency entry is “inactive”.

In the case of `O=c1[nH]cnc2scc(-c3ccccc3)c12`, the Potency entry was “inactive” and the cell number change was -0.547%.

As to `O=C(Cc1ccc(Cl)c(Cl)c1)Nc1ccc(S(=O)(=O)Nc2ncccn2)cc1`, the Potency result is “inactive” and the cell number change was 8.75%.

`CC(=O)Nc1ccc(SC(C)C(=O)NC(N)=O)cc1` (stereo not given): the Potency was 29.1 µM (active) and the cell number change was -18.8%.

With `Cn1c2ccccc2c2nnc(SCC(=O)NC3CCCC3)nc21`, the Potency entry was “inactive” and the cell number change turned out to be -23.7%.

`CCCN(CC(=O)Nc1ccccc1C)C(=O)c1ccc(N2CCCCC2)c([N+](=O)[O-])c1`: the Potency entry was “inactive” and the cell number change is -25%.

On to `C/C(=C\C=C(C#N)C#N)c1cc(C#N)c(N)o1`, for which the Potency was 16.4 µM (active) and the cell number change stood at -22.3%.

Regarding `CCOc1ccc(CNC(=O)C(C)n2nc(C)c3c(C)n(-c4ccccc4)nc3c2=O)cc1` (stereo not given), the Potency entry is “inactive”.

Consider `COc1ccc(S(=O)(=O)N2CCCC2)c2ccccc12`, for which the Potency entry was “inactive” and the cell number change amounted to 12.2%.

Take `CC(C)Oc1ccc(C(=O)Nc2c3c(nn2C(C)(C)C)CS(=O)(=O)C3)cc1`: the Potency entry was “inactive”.

As for `CC(C(=O)N1CCCC1)N(c1ccccc1)S(C)(=O)=O` (stereo not given), the Potency entry is “inactive” and the cell number change was -11.5%.

Consider `COC(=O)c1ccccc1NC(=O)N1CCN(c2ccccc2F)CC1`, for which the Potency result was “inactive” and the cell number change is 25.6%.

With `Oc1ccc(-c2csc(-c3cccnc3)n2)cc1O`, the Potency result is “inactive” and the cell number change is -16.9%.

On to `O=C1CCN(Cc2ccccc2)CCN1CCO`, for which the Potency result is “inactive” and the cell number change is 13.2%.

As to `Cc1nc(CS(=O)(=O)c2ccccc2)cc(Sc2ccc(Cl)cc2)n1`, the Potency result was “inactive”.

On to `CC(O)/C=C/c1ccc2ccccc2n1` (stereo not given), for which the Potency result was “inactive” and the cell number change was -12.5%.

Consider `Cc1cc(C)cc(OCCCCCNCCO)c1`, for which the Potency entry is “inactive” and the cell number change amounted to -17.6%.

As to `CC(=O)C1=C(O)C(=O)N(Cc2ccccc2)C1c1ccc(F)cc1` (stereo not given), the Potency entry was “inactive” and the cell number change was -7.48%.
